ChEMBL document CHEMBL1201862, “PubChem BioAssay data set” (2004)
“And” between values parts separate entries of the source, which are not always exact repeats. Equal values may be shown once. The whole screen tested about 400,000 compounds, of which about 2,100 (0.53%) were called active. About 14% were inconclusive and are not listed. The rule behind the calls is not given here. This excerpt belongs to a sample that is enriched for actives.

Each molecule was assayed against Ataxin-2 (Homo sapiens) (UniProt Q99700) (assay: qHTS for Inhibitors of ATXN expression.).
Ataxin-2 (Homo sapiens), sequence (Q99700 whole entry): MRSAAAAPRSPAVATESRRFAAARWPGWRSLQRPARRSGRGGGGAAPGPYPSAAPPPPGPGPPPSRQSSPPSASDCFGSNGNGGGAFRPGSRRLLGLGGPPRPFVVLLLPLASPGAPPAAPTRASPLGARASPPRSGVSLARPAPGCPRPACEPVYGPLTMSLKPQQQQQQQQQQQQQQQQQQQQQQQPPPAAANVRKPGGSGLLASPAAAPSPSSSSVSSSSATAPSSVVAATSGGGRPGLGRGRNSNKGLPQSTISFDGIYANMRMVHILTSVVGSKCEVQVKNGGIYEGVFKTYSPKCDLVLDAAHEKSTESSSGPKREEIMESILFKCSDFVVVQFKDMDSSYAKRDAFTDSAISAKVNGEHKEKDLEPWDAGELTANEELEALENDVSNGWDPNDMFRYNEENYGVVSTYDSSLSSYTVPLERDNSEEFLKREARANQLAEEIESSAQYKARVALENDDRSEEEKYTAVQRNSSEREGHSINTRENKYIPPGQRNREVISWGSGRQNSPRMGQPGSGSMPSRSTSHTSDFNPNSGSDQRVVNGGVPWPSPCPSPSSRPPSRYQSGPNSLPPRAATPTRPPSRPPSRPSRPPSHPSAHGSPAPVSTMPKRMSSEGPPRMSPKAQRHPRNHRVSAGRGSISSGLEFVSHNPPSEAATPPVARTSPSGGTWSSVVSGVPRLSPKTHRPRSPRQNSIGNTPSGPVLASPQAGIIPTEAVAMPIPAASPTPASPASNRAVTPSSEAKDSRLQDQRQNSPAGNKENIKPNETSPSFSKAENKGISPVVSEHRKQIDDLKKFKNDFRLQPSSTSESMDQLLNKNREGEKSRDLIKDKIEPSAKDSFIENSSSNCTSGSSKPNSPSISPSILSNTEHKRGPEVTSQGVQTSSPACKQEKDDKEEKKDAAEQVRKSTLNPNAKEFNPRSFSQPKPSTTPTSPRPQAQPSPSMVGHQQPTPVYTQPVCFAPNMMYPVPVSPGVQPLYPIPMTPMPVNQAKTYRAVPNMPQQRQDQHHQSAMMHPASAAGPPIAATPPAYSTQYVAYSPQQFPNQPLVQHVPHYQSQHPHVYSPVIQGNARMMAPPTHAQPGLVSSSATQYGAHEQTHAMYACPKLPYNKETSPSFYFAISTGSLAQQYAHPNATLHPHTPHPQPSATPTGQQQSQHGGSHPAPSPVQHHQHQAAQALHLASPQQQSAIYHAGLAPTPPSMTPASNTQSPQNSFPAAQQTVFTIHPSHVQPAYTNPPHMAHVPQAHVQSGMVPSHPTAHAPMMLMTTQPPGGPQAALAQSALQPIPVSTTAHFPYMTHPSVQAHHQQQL
Format: functional
For Nc1c(C(=O)NCCN2CCOCC2)c2nc3ccccc3nc2n1-c1ccccc1, the Potency was “inactive”.
With O=C1CSc2ccc(S(=O)(=O)NCc3ccc(F)cc3)cc2N1 the Potency was “inactive”.
For CCCCCCCNC(=O)C1(CC2CC(c3ccc(Cl)cc3)=NO2)CCNCC1 (stereo unspecified), the Potency was 25.1 µM (active).
For CCC(C)(C)n1nnnc1C(c1ccc(F)cc1)N1CCC(C(N)=O)CC1 (stereo unspecified), the Potency was “inactive”.
In the case of COc1cc(/C=C2/SC(=S)N(c3c(C)n(C)n(-c4ccccc4)c3=O)C2=O)ccc1O, the Potency is reported as 31.6 µM (active).
Cc1cccc(N2CCN(C(=O)Cc3ccccc3[N+](=O)[O-])CC2)c1C was tested, and the Potency was “inactive”.
For COc1cc2c(cc1OC)C(c1ccccc1)N(C(=O)CCl)CC2 (stereo unspecified), the Potency was 25.1 µM (active).
For CN1C(=O)c2cccc3c(N)ccc(c23)C1=O, the Potency was “inactive”.
For COc1ccc(Cl)cc1NC(=O)Cn1c(=O)n(CCCC(=O)NCCc2ccc(OC)c(OC)c2)c(=O)c2ccccc21, the Potency was 39.8 µM (active).
N#Cc1cccc(Cn2cc(C(F)(F)F)ccc2=O)c1 was tested, and the Potency was “inactive”.
With COc1ccc(Cl)cc1NC(=O)CNC(c1ccccc1)c1ccccc1 the Potency was “inactive”.
In the case of O=C(Nc1ccc(N2CCOCC2)cc1)c1cccc(S(=O)(=O)N2CCCCCC2)c1, the Potency is reported as “inactive”.
OC(c1cc(C(F)(F)F)nc2c(C(F)(F)F)cccc12)C1CCCCN1 (stereo unspecified) was tested, and the Potency was 20 µM (active).
O=S(=O)(c1ccc2ccccc2c1)N1CCc2ccccc21 was tested, and the Potency was “inactive”.
For COc1ccc2[nH]c(C(=O)N(Cc3ccccn3)Cc3ccccn3)cc2c1, the Potency was “inactive”.
For COc1ccc(CCNC(=O)Cc2c(C)c3ccc(O)c(C)c3oc2=O)cc1OC, the Potency was “inactive”.
For COc1cc(/C=C2/C(=N)N3C(SC)=NSC3=NC2=O)ccc1OC(=O)c1ccco1, the Potency was “inactive”.
For C=CCN(c1ccccc1)S(=O)(=O)c1cccc(C(=O)Oc2ccc3c(C)cc(=O)oc3c2)c1, the Potency was “inactive”.
For Cc1nnc(SCc2cccc3ccccc23)s1, the Potency was “inactive”.
In the case of COc1cccc(-c2ccc3c(N)c(C(=O)c4ccc(Br)cc4)sc3n2)c1, the Potency is reported as “inactive”.
With COc1ccc(-c2c(C)c3ccc(O)c(CN4CCOCC4)c3oc2=O)cc1OC the Potency was “inactive”.
Cn1c(=O)n(C)c2cc(NC(=O)CCl)ccc21 was tested, and the Potency was 28.2 µM (active).
With CCC[C@@H](CNC)NC[C@H](Cc1ccccc1)NCCCCc1ccccc1 the Potency was 39.8 µM (active).
With Nc1[nH]c(C(=O)c2ccccc2)c(-c2ccc(Cl)c(F)c2)c1C(=O)NCCc1c[nH]c2ccccc12 the Potency was 35.5 µM (active).
In the case of CC(NS(=O)(=O)c1ccc(Cl)c(Cl)c1)C(=O)OCC(=O)Nc1ccc2c(c1)OCO2 (stereo unspecified), the Potency is reported as “inactive”.
With CN(Cc1ccccc1)c1ccc(C(CC(N)=O)NC(=O)Cc2ccc(Br)cc2)cc1[N+](=O)[O-] (stereo unspecified) the Potency was 35.5 µM (active).
For CN(CC(=O)Nc1ccccc1Sc1ccccc1)C1CCCCC1, the Potency was “inactive”.
CCN1C/C(=C/c2ccc(N3CCOCC3)cc2)C(=O)/C(=C/c2ccc(N3CCOCC3)cc2)C1 was tested, and the Potency was 25.1 µM (active).
In the case of COc1cc2c3nnc(-c4ccccc4)c-3cn(Cc3ccc(F)cc3)c2cc1OC, the Potency is reported as “inactive”.
c1ccc(-c2nnc(SCC3CCCCO3)nc2-c2ccccc2)cc1 (stereo unspecified) was tested, and the Potency was “inactive”.
For O=c1oc2c3c4c(cc2c(C(F)(F)F)c1CCN1CCOCC1)CCCN4CCC3, the Potency was “inactive”.
For COc1ccc(-c2cc(=O)oc3c(O)c(O)ccc23)cc1, the Potency was “inactive”.
For Cc1cc2[nH]c3c(c[n+](C)c4ccccc34)c2cc1C, the Potency was 31.6 µM (active).
In the case of CCNc1nc(C)c(CN(C(C)=O)c2ccccc2)nc1C#N, the Potency is reported as “inactive”.
For CCOC(=O)/C(=C/c1ccc(N2CCC(c3ccccc3)=N2)cc1)C(C)=O, the Potency was “inactive”.
In the case of CCN(CC)C(=O)c1cc(-c2ccc3c(c2)OCO3)on1, the Potency is reported as “inactive”.
With COc1ccc(C(C)NCCC(c2ccc(OC(C)C)cc2)c2ccccc2OC)cc1 (stereo unspecified) the Potency was 39.8 µM (active).
O=S(=O)(O)c1cccc(N=Nc2c(O)ccc3ccccc23)c1 was tested, and the Potency was 39.8 µM (active).
In the case of CN(Cc1ccccc1F)Cc1cc(=O)oc2cc(O)c(Cl)cc12, the Potency is reported as “inactive”.
For CCOC(=O)Nc1c2ccccc2nc2ccccc12, the Potency was “inactive”.
O=C(CC1C(=O)NCCN1C(=O)Nc1ccc(F)cc1)Nc1ccc(F)cc1 (stereo unspecified) was tested, and the Potency was “inactive”.
In the case of CN(C)C(CNc1ccc(S(C)(=O)=O)cc1[N+](=O)[O-])c1ccccc1 (stereo unspecified), the Potency is reported as “inactive”.
CN1CCC(N(C)C(S)=NCCc2ccccc2)CC1 was tested, and the Potency was “inactive”.
In the case of COC(=O)c1ccc(C(=O)OC)c(NC(=S)N2CCN(c3ccccc3F)CC2)c1, the Potency is reported as “inactive”.
In the case of COc1cccc(CN2CCNC(=O)C2CC(=O)NC2CCOCC2)c1OC (stereo unspecified), the Potency is reported as “inactive”.
With O=C(CN(c1cccc(C(F)(F)F)c1)S(=O)(=O)c1ccc(Cl)c([N+](=O)[O-])c1)NCc1ccccc1Cl the Potency was 39.8 µM (active).
With O=C(CSc1nnc(O)nc1O)N/N=C/C=C/c1ccccc1 the Potency was “inactive”.
CC(=O)NCc1ccc(C(=O)CCl)s1 was tested, and the Potency was 16.8 µM (active).
For O=C(Nc1nc2c(s1)CN(Cc1ccccc1)CC2)C1CCC1, the Potency was “inactive”.
With COc1ccc(CC(=O)Nc2ccc(S(=O)(=O)N3CCN(C)CC3)cc2)cc1 the Potency was “inactive”.
For Cc1cccc(C)c1NC(=O)CN(C)C(=O)c1cccc(NS(=O)(=O)c2ccccc2)c1, the Potency was “inactive”.
With COc1cc(S(=O)(=O)Nc2ccc3c(c2)C(=O)N(C)C3=O)ccc1NC(C)=O the Potency was “inactive”.
For Cc1cnc(-n2ncc(C(=O)N3CCN(C(C)C)CC3)c2-c2ccco2)nc1-c1ccc(F)cc1, the Potency was “inactive”.
For COCCN1C(=O)c2[nH]nc(-c3cc(C)ccc3O)c2C1c1ccc(C(C)C)cc1 (stereo unspecified), the Potency was 39.8 µM (active).
For Cc1ccc(-n2nc3c(=O)n(CC(=O)NC4CCCCC4)nc(C)c3c2C)cc1, the Potency was “inactive”.
For CCCCN(CCCC)S(=O)(=O)c1ccc(C(=O)Nc2sc3c(c2C(N)=O)CCN(CC)C3)cc1, the Potency was “inactive”.
With C[C@@H]1C(c2cccc(Cl)c2)=NN(c2ccccc2)[C@H]1C(=O)N1CCOC1=O the Potency was “inactive”.
In the case of O=C(NCCCn1ccnc1)C(=O)NCC1OCCN1S(=O)(=O)c1ccc(F)cc1 (stereo unspecified), the Potency is reported as “inactive”.
In the case of Cc1csc(Nc2ccc(Cl)cc2)[n+]1-c1ccc(Cl)cc1, the Potency is reported as “inactive”.
For Cc1cc2oc(=O)cc(Cn3ncc(Cl)c(Cl)c3=O)c2cc1Cl, the Potency was 39.8 µM (active).
In the case of CCN(C(=O)c1cc2c(=O)n3ccccc3nc2n1C)C1CCCCC1, the Potency is reported as “inactive”.
For Clc1ccc(-n2c(-c3cccc(Br)c3)nc3nc4ccccc4nc32)cc1, the Potency was “inactive”.
CN(C)CCNC(=O)c1cccc(-c2cnc3c(NC=O)cc(-c4cccc(F)c4)cn23)c1 was tested, and the Potency was 31.6 µM (active).
With COCC/N=C1/Sc2nc3ccc(C)cc3cc2CN1Cc1cccs1 the Potency was “inactive”.
With O=C1OC(c2ccc3ccccc3c2O)(c2ccc3ccccc3c2O)c2ccccc21 the Potency was 17.8 µM (active).
For Cc1cccc(N2CCN(C(=O)c3cc4c(=O)n(C)c5ccccc5c4n3C)CC2C)c1 (stereo unspecified), the Potency was 39.8 µM (active).
With CNc1ccc2c3c(cccc13)C(=O)N(C)C2=O the Potency was “inactive”.
With COc1ccc([C@@H](C)NC(=O)CCc2nnc(-c3cc(C)on3)o2)cc1 the Potency was “inactive”.
In the case of COc1cc(C(=O)O/N=C2/C=CC(=O)C(C)=C2C)cc(OC)c1OC, the Potency is reported as 39.8 µM (active).
Cc1c(Br)c(=O)oc2c(Br)c(O)c(O)cc12 was tested, and the Potency was “inactive”.
In the case of Cc1cnc(C(=O)NC(C)CCc2ccccc2)cn1 (stereo unspecified), the Potency is reported as “inactive”.
With CCN(C(=O)C(C)N1C(=O)/C(=C/c2ccco2)SC1=S)C1CCS(=O)(=O)C1 (stereo unspecified) the Potency was 28.2 µM (active).
CN1CCN(C2Cc3ccccc3Sc3ccc(Cl)cc32)CC1 (stereo unspecified) was tested, and the Potency was 22.4 µM (active) and 28.2 µM (active).
In the case of COc1ccc(C2CC(c3ccccc3Cl)=NN2c2ccc(S(N)(=O)=O)cc2)cc1 (stereo unspecified), the Potency is reported as “inactive”.
In the case of Cc1ccc(-n2cc(CNCCCn3cccn3)c(-c3cccc(C)c3)n2)cc1, the Potency is reported as 20 µM (active).
In the case of CCOCCC(=O)Nc1nnc(CCc2ccccc2)s1, the Potency is reported as “inactive”.
In the case of COc1ccccc1Cc1c(-c2cccc(Cl)c2)nc2ccc(C)cn12, the Potency is reported as 22.4 µM (active).
With CCN1CCN(Cc2c(O)ccc3c(C)c(-c4ccc(OC)cc4)c(=O)oc23)CC1 the Potency was “inactive”.
With C=CCC[C@H](Cc1ccc(F)cc1)C(=O)OC[C@@H](NC(=O)[C@@H](CC=C)CC(=O)N[C@@H](CO)Cc1ccccc1)C(C)(C)C the Potency was 39.8 µM (active).
With O=c1ccc2cc3c4c(c2o1)CCCN4CCC3 the Potency was “inactive”.
With Cc1cccc(N2CCN(S(=O)(=O)c3cccs3)CC2)c1C the Potency was “inactive”.
O=C(COc1ccc(Br)cc1)NCCN1CCCC1 was tested, and the Potency was “inactive”.
In the case of O=[N+]([O-])c1cc(S(=O)(=O)N2CCCCCC2)ccc1F, the Potency is reported as 35.5 µM (active).
For Cn1c2ccccc2n2c(=O)cc(-c3ccccc3)c(C#N)c12, the Potency was “inactive”.
For O=C(Nc1cc(Cl)ccc1N1CCOCC1)c1cc2ccccc2o1, the Potency was “inactive”.
For N#C/C(=C\c1c(Oc2ccccc2Cl)nc2ccccn2c1=O)C(=O)NC1CCS(=O)(=O)C1 (stereo unspecified), the Potency was “inactive”.
In the case of CN(C)/C=N/C(=S)Nc1ccc(Cl)cc1, the Potency is reported as “inactive”.
O=[N+]([O-])c1ccc(NN=Cc2ccccc2O)nc1 was tested, and the Potency was 20 µM (active).
CCOC(=O)c1c(C)[nH]c(C(=O)COC(=O)CCNS(=O)(=O)c2ccc(NC(C)=O)cc2)c1C was tested, and the Potency was “inactive”.
For C=CC[C@@H](CC(=O)N(CCO)Cc1ccccc1)C(=O)N[C@H](COC(=O)[C@@H](CC=C)CC(=O)OC(C)(C)C)Cc1c[nH]c2ccccc12, the Potency was 35.5 µM (active).
CCOC(=O)C(C)Sc1cnccn1 (stereo unspecified) was tested, and the Potency was “inactive”.
In the case of CCOc1ccc(Nc2nc3c(S(=O)(=O)c4cccc(Cl)c4)nnn3c3ccsc23)cc1, the Potency is reported as “inactive”.
COc1cc(/C=C(/C#N)C(=O)NCCCc2ccccc2)ccc1OCC(=O)O was tested, and the Potency was “inactive”.
O=C1c2ccc(Cl)cc2S(=O)(=O)c2cccc(C(=O)N3CCC(Cc4ccccc4)CC3)c21 was tested, and the Potency was 31.6 µM (active).
O=C(/C=C/c1ccc([N+](=O)[O-])o1)NNC(=O)c1ccc(F)cc1 was tested, and the Potency was 7.08 µM (active).
With N=c1c(S(=O)(=O)c2ccc(Br)cc2)cc2c(=O)n3ccccc3nc2n1Cc1ccco1 the Potency was “inactive”.
In the case of COC(=O)c1c(C)nc2nonc2c1N, the Potency is reported as “inactive”.
In the case of COc1cc(/C=C2\C(=N)N3N=CSC3=NC2=O)cc(Br)c1OC(=O)c1ccco1, the Potency is reported as “inactive”.
In the case of COc1ccccc1OCc1ccc(C(=O)Nc2ccccc2)cc1, the Potency is reported as “inactive”.
For c1ccc(N2N=C(c3cccs3)CC2c2ccco2)cc1 (stereo unspecified), the Potency was “inactive”.
With Cc1ccc2nc3c(cc(C(=O)NC4CCCC4)c(=N)n3C3CCCCC3)c(=O)n2c1 the Potency was “inactive”.
